CHOP inh: CHOP inhibition in unfolded protein response | CHO-K1 CHOP-promoter luciferase, tunicamycin-induced, 15-18 h | inhibition, % at 10 µM | hit rate 3.8% among 220,000;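 active means compounds that reduced the stress-induced luciferase reporter signal by more than about 70% of percent inhibition, limit read from the data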;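 further: 0% = tunicamycin plus vehicle and 100% = wells without tunicamycin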
MITF TRPM1 inh: inhibitors of MITF-driven TRPM1 promoter in melanoma cells; SK-MEL-5 TRPM1 promoter luciferase, 24 h; inhibition, % at 12.5 µM; hit rate 0.83% among 330,000; AID 488899;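 active means mean inhibition across replicates of 60% or more, whatever share of single replicates reaches that level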
Peg3 prom inh: inhibitors of Peg3 promoter; HeLa PEG-Prom luciferase reporter, luminescence, overnight; hit rate 1.7% among 360,000; inhibition, % at 20 µM;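 active means inhibition of at least 50% at 20 µM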
KKLEB tox: reduces viability of KKLEB cystic fibrosis airway cells; KKLEB CF airway cells viability, ATPlite luminescence, overnight; active compounds read low; cells stimulated with P. aeruginosa culture filtrate; activity change (cytotoxicity), % at 5 µM; hit rate 0.36% among 360,000; AID 602141;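 active means corrected activity change at or below -50% at 5 µM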
CF NFkB block: cystic fibrosis NF-kB activation inhibition; AID 588850; inhibition, % at 5 µM; KKLEB NF-kB-GFP reporter, PAF-induced, GFP fluorescence overnight; hit rate 0.86% among 360,000;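 active means at least 50% inhibition at 5 µM, scaled per plate between neutral and stimulator controls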;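 further: PAF is a Pseudomonas aeruginosa culture filtrate used as stimulus; plate controls were PAF-stimulated DMSO wells for no effect and unstimulated DMSO wells for full effect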
HIF-2a block: blocks HIF-2a reporter activity; 786-0 RCC cells HIF-2a reporter, luciferase luminescence, overnight; inhibition, % at 18.8 µM; hit rate 0.72% among 360,000;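 active means inhibition of the luminescence signal of 40% or more relative to plate controls, in a single-dose primary screen at 18.75 µM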
* hit, by the source's call; · = not tested or not shown. This is a sample that favours compounds with a hit; in the whole collection about 4.3% have one here.

SMILES	CHOP inh	MITF TRPM1 inh	Peg3 prom inh	KKLEB tox	CF NFkB block	HIF-2a block
O=C1OC(c2ccc(O)cc2)(c2ccccc2O)c2ccccc21 (configuration not stated)	·	7.8	43.8	5.3	-3.0	24.2
O=C(NCc1ccccn1)Nc1cc(Cl)cc(Cl)c1	·	0.6	2.0	-3.6	3.4	-33.1
CC(NC(=O)[C@H](C)N1C(=O)N2CCc3c([nH]c4ccccc34)[C@@]2(C)C1=O)c1ccccc1 (some centres not stated)	·	7.7	-1.5	4.8	-12.8	19.5
Cc1[nH]c(C)c(S(=O)(=O)N2CCN(c3ccccc3)CC2)c1C(=O)N1CCCCC1	·	-2.2	17.4	8.7	6.8	0.2
c1ccc2cc(C3CCCCC3)ncc2c1	·	-90.3	-38.9	2.2	0.2	-24.6
Cc1cc(=O)oc2cc(OCCCC[n+]3ccccc3)ccc12	6.8	-9.3	-8.0	-8.8	3.5	-29.0
C[C@@H](OC(=O)N1CCCCC1)[C@H]1O[C@]2(C)CCCC[C@H]1O2	·	-28.2	-8.5	4.6	-2.9	-1.8
CC(C)N1C(=O)S/C(=C/c2ccc(Sc3nc4ccccc4[nH]3)o2)C1=O	70.1*	9.2	24.7	-12.4	16.4	-31.5
Cc1c(C(=O)N(Cc2ccccc2)C(C)C)oc2ccc(S(=O)(=O)N3CCOCC3)cc12	·	7.0	51.1*	-3.9	18.9	25.0
CC(OC(=O)CN(C)S(=O)(=O)c1ccc(Cl)cc1)C(=O)Nc1ncc(Cl)cc1Cl (configuration not stated)	-11.2	10.9	11.5	15.2	-5.4	12.7
Cc1cccc2sc(NNC(=O)c3cc(-c4cccs4)nc4ccccc34)nc12	5.6	30.2	55.8*	-11.6	33.2	5.9
CCC(=O)NNC(=S)NC(=O)c1ccc(C)cc1	44.3	-51.3	-41.4	1.2	21.8	-160.9
CC1NS(=O)(=O)c2cc([N+](=O)[O-])ccc21 (configuration not stated)	·	·	·	·	·	-1.8
CCOC(=O)Cc1csc(SCC(=O)NC2CCCC2)n1	·	5.2	-3.1	1.7	-2.6	13.7
CC(C)NS(=O)(=O)c1ccc(OCC(=O)N2CCc3ccccc3C2)cc1	74.3*	-6.6	9.8	6.5	-18.3	17.9
CC(=O)Nc1sc2c(c1C(N)=O)CCCC2	4.7	-2.0	-2.6	4.6	6.3	-0.7
CCOc1ccc(CCNC(=O)Cn2cccc2C(=O)c2ccccc2C)cc1OCC	75.4*	2.8	19.2	7.9	-2.2	23.3
COc1cc(/C=N/NC(=Nc2ccc(C)cc2)c2nc3ccccc3s2)ccc1O	73.8*	68.7*	72.4*	-11.5	-15.8	72.9*
Cc1ccc2c(C(=O)CN3CCSCC3)c(C)[nH]c2c1	48.5	0.0	-10.4	-14.3	12.8	-13.7
CCc1nc2ccccc2c(C(=O)OCC(=O)Nc2ccc(S(=O)(=O)N3CCOCC3)cc2)c1C	74.4*	3.2	21.3	3.4	3.7	11.7
O=S(=O)(Nc1cccc(CCc2ccccn2)c1)c1ccc2ccccc2c1	84.0*	-15.9	12.4	12.9	-6.7	4.1
Cc1cc(C)cc(NC(=O)Cn2c(=O)oc3cc(S(=O)(=O)N4CC(C)CC(C)C4)ccc32)c1 (configuration not stated)	82.7*	18.8	26.6	-8.7	1.9	11.6
O=C(NCC(c1ccco1)N1CCc2ccccc2C1)c1ccc(Br)cc1 (configuration not stated)	·	3.2	-2.1	-5.4	21.1	0.6
Cc1cccc(C(=O)Oc2cccc3c(O)cccc23)c1	·	6.5	-34.0	-9.2	-1.1	11.4
CCOC(=O)c1[nH]c(C)c(C(=O)OCC(=O)Nc2sc3c(c2C#N)CCCCC3)c1C	84.1*	14.3	30.6	-14.4	9.5	0.5
SMILES	CHOP inh	MITF TRPM1 inh	Peg3 prom inh	KKLEB tox	CF NFkB block	HIF-2a block
Cc1ccc(C)c(S(=O)(=O)N2CCN(Cc3ccc(O)c4ncccc34)CC2)c1	76.0*	73.9*	37.5	-12.9	-1.6	17.8
O=c1/c(=C/c2ccccn2)sc2n1CN(c1ccccc1)CN=2	8.7	-16.8	-44.0	4.8	4.4	-55.5
NC(=O)c1ccsc1NC(=O)CN1CCN(S(=O)(=O)c2ccccc2C(F)(F)F)CC1	·	-0.3	61.0*	-10.8	13.0	11.7
COc1ccc(/C=C2\Sc3ccc(C(=O)NC4CC4)cc3N(C)C2=O)cc1OC	·	-7.6	19.0	-10.8	16.6	27.0
COc1ccc(-n2ncc3c(N4CCC(C)CC4)ncnc32)cc1	·	·	-66.0	-2.1	-9.4	-21.1
CN(c1ccccc1)S(=O)(=O)c1cccc(NC(=O)c2ccc(Cl)c([N+](=O)[O-])c2)c1	·	25.1	93.3*	7.3	1.9	0.3
Cc1ccn2c(c1)nc(=S)n2C(=O)c1ccccc1	12.2	41.4	-9.6	-51.2*	-10.4	47.9*
